RGS16-Gao HTS: modulators of RGS16 binding to Galphao, primary screen, biochemical, human proteins, multiplexed bead flow cytometry; Regulator of G-protein signaling 16 (Homo sapiens) + Guanine nucleotide-binding protein …; bead-based flow cytometry RGS16-Galphao binding, fluorescence; actives lie on both sides; binding response (% of control), % at 10 µM; actives 0.38% (n = 220,000); AID 1441, 2008;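 also: Galphao activated by GDP with aluminum fluoride before binding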
RGS7-Gao: RGS7-Galphao binding modulators, primary screen, biochemical, multiplexed bead flow cytometry; AID 1439, 2008; actives 0.35% (n = 220,000); Guanine nucleotide-binding protein G(o) subunit alpha (Homo sapiens), P09471; actives lie on both sides; binding response (% of control), % at 10 µM; in the data active = binding response below about 49% or above about 150%;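 also: fluorescent Galphao held in activated GDP-AlF4 state binding bead-coupled RGS7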
Target sequence (P09471 whole entry, looked up): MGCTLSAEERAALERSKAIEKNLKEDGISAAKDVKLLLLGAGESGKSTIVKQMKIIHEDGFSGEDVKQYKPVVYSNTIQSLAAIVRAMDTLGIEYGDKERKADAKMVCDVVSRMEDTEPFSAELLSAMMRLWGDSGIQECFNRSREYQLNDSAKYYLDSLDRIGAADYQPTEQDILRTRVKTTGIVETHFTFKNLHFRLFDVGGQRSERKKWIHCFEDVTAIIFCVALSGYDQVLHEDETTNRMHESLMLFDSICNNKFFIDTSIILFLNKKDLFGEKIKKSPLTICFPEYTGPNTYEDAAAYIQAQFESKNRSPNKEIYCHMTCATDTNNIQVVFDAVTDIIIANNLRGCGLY
GSH fluor: compound fluorescence on glutathione beads, profiling panel, artefact control, biophysical, 488/530 nm, flow cytometry | actives 0.25% (n = 190,000) | fluorescence (KMESF) at 10 µM | GSH beads flow cytometry, compound fluorescence 488/530 nm; active compounds read high; in the data active = fluorescence above about 89;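 also: glutathione beads carrying GST-tagged Bcl family fusion proteins plus one bare bead set; values are compound well signal with DMSO vehicle wells as background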
RGS4-Gao reg: modulators of RGS4 binding to Galphao, primary screen, biochemical, multiplexed bead flow cytometry; Guanine nucleotide-binding protein G(o) subunit alpha (Homo sapiens), P09471; binding response (% of control), % at 10 µM; AID 1415, 2008; actives 0.33% (n = 220,000); actives lie on both sides; in the data active = binding response below about 49% or above about 150%; inactive = in between;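 also: fluorescent Galphao activated with aluminum fluoride binding bead-coupled RGS4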
Avidin fluor: green autofluorescence of compounds with avidin beads – biophysical, 488/530 nm, flow cytometry, artefact control, profiling panel. compound fluorescence 488/530 nm; active compounds read high. fluorescence (KMESF) at 10 µM. actives 0.38% (n = 220,000); in the data active = fluorescence above about 47
RGS8-Gao reg: RGS8-Galphao binding modulators, primary screen, biochemical, multiplexed bead flow cytometry; Guanine nucleotide-binding protein G(o) subunit alpha (Homo sapiens), P09471; actives lie on both sides; response (percent of control binding), % at 10 µM; actives 0.34% (n = 220,000); AID 1423, 2008; in the data active = response below about 60% or above about 140%; inactive = in between;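 also: Galphao activated as the GDP aluminium fluoride complex binding bead-coupled RGS8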
RGS4-Gao HTS: modulators of RGS–Galpha-o binding, primary screen, biochemical, multiplexed beads, flow cytometry, RGS4/7/8/16/19; shares compounds with RGS16-Gao HTS; multiplexed bead flow cytometry; RGS4–Galpha-o binding response, % at 10 µM; actives 99% (n = 1,600); AID 1504, 2009;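 also: fluorescently labeled Galpha-o bound to GDP with aluminium fluoride binding biotinylated RGS beads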
Avidin counter: disruption of biotin probe capture by avidin, counter-screen for RGS protein interaction modulators, biochemical, flow cytometry, bead-based; 1,700 tested, under 10 active; streptavidin beads, fluorescein-biotin binding; inhibition, % at 10 µM; shares compounds with RGS16-Gao HTS;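 active = inhibition above 50%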;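 also: median green fluorescence of gated singlet beads compared with DMSO control wells; 0% = DMSO wells and 100% = complete loss of bead fluorescence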
RGS8-Gao single: RGS8-Galphao binding modulators, confirmation, biochemical, multiplexed bead flow cytometry, single concentration. shares compounds with RGS16-Gao HTS. bead-based flow cytometry RGS8-Galphao binding, fluorescence; actives lie on both sides. binding response (% of control), % at 10 µM. actives 3% (n = 1,700). AID 1836, 2009; in the data active = binding response below about 72% or above about 130%; inactive = in between;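 also: Galphao activated as GDP AlF4 complex before binding bead RGS8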
RGS7-Gao single: RGS7-Galphao binding modulators, confirmation, biochemical, multiplexed bead flow cytometry, single concentration | shares compounds with RGS16-Gao HTS | bead-based flow cytometry RGS7-Galphao binding; actives lie on both sides | response (percent of control binding), % at 10 µM | actives 7.8% (n = 1,700) | AID 1837, 2009; in the data active = response below about 75% or above about 130%; inactive = in between;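 also: fluorescent Galphao activated with GDP and aluminum fluoride binding bead-coupled RGS7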
RGS16-Gao conf: modulators of RGS16-Galphao protein binding, confirmation, biochemical, single concentration, multiplexed bead flow cytometry; response (% of control binding), % at 10 µM; shares compounds with RGS16-Gao HTS; bead-based flow cytometry; actives lie on both sides; actives 4% (n = 1,700); in the data active = response below about 74% or above about 130%; inactive = in between;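 also: Galphao activated as the GDP aluminium fluoride complex binding bead-coupled RGS16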
RGS4-Gao confirm: modulators of RGS4-Galphao protein binding, confirmation, biochemical, single concentration, multiplexed bead flow cytometry. shares compounds with RGS16-Gao HTS. actives 4% (n = 1,700). actives lie on both sides. binding response (% of control), % at 10 µM; in the data active = binding response below about 74% or above about 130%; inactive = in between
RGS19-Gao conf: regulators of RGS19-Galphao binding, confirmation, biochemical, single point, multiplexed bead flow cytometry; shares compounds with RGS16-Gao HTS; bead-based flow cytometry RGS19-Galphao binding; actives lie on both sides; response (percent of control binding), % at 10 µM; actives 5% (n = 1,700); in the data active = response below about 50% or above about 160%; inactive = in between;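 also: 100% = no compound control and 0% = blank background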
* hit, by the source's call; ? = inconclusive; / = no result given; [ ] = dose if it differs, or a comment. Most compounds without a hit are left out; they make up all but 1.2% or so of the library. Unless noted, no rule for the calls is given here.

SMILES	RGS16-Gao HTS	RGS7-Gao	GSH fluor	RGS4-Gao reg	Avidin fluor	RGS8-Gao reg	RGS4-Gao HTS	Avidin counter	RGS8-Gao single	RGS7-Gao single	RGS16-Gao conf	RGS4-Gao confirm	RGS19-Gao conf
NC(=O)CC1C(=O)N(c2ccc(F)cc2)C(=O)N1NC(=O)CCc1ccccc1 (configuration not stated)	101.3	?	16	101.9	12	101.8	/	/	/	/	/	/	/
COC(=O)c1cc(Cl)nc2ccccc12	55.8	98.7	22	95.5	6	89.8	/	/	/	/	/	/	/
Cc1ccc(/C=C/C(=O)O)cc1S(=O)(=O)NC1CCS(=O)(=O)C1 (configuration not stated)	99.5	104.1	20	104.2	9	102.0	/	/	/	/	/	/	/
CCc1nc(SCc2ccccn2)[nH]c(=O)c1C	104.1	104.3	11	103.8	12	102.5	/	/	/	/	/	/	/
Cc1cc(C)c(S(=O)(=O)Nc2ccc(O)cc2)c(C)c1	292.8	117.7	15	126.2	7	141.2*[activator]	126.2*	0.5	100.1	99.0	101.4	100.6	99.4
C=Cc1ccc(CSc2cc(C)nc3nc(C)nn23)cc1	98.8	?	/	96.5	9	100.2	/	/	/	/	/	/	/
Cn1c(N)c(C(=O)COC(=O)CC(NC(=O)c2ccccc2Cl)c2ccccc2)c(=O)n(C)c1=O (configuration not stated)	100.9	102.5	70	102.1	11	102.1	/	/	/	/	/	/	/
Cc1ccc(-c2nn3c(C)nnc3c3ccccc23)cc1S(=O)(=O)NCCO	110.8	172.4*[activator]	24	115.5	73*	104.7	115.5*	1.0	98.4	96.1	97.9	102.0	87.5
Nc1nc(SCC(=O)N2CCOCC2)n[nH]1	127.1	189.5*[activator]	15	128.7	46	103.7	128.7*	0.3	106.2	111.8	110.8	110.5	103.3
Cc1ccccc1-n1c(-c2ccncc2)n[nH]c1=S	18.2*	88.2	11	91.1	13	64.1	91.1*	0.2	106.5	111.2	106.9	109.6	100.6
Oc1ccc(/C=C/c2nc(-c3ccccc3O)n(-c3ccccc3)n2)cc1	94.1	95.3	9	93.9	9	97.7	/	/	/	/	/	/	/
Cc1ccc(C)c(CN2CCNC2=O)c1	7.9*	15.2*	16	20.3*	1	13.3*	/	-0.1	94.2	92.3	92.9	94.6	82.1

Assay outcomes as filed in PubChem.
